The values that follow come from PubChem BioAssay (EPA / NIEHS).

The source made the active and inactive calls. Rule for the calls: active = hit-call score of the fitted dose curve at least 0.9, where 1 is the maximum; inactive = score below 0.9.

This assay is described as follows: ATG_NFI_CIS: Attagene CIS-FACTORIAL HepG2 Assay for human Nuclear Factor I (NFI) (AID 2282989). The conditions noted are these: HepG2 cis-regulatory reporter, NFI response element transcription; actives raise or lower the signal. How it is done:
ATG_CIS is a cell-based, multiplexed-readout assay that uses HepG2, a human liver cell line, with measurements taken at 24 hours after chemical dosing in a 24-well plate.ATG_NFI_CIS is one of 52 assay component(s) measured or calculated from the ATG_CIS assay. It is designed to make measurements of mRNA induction, a form of inducible reporter, as detected with fluorescence intensity signals by Reverse transcription polymerase chain reaction (RT-PCR) and Capillary electrophoresis technology.Data from the assay component ATG_NFI_CIS was analyzed into 1 assay endpoint. This assay endpoint, ATG_NFI_CIS, was analyzed with bidirectional fitting relative to DMSO as the negative control and baseline of activity. Using a type of inducible reporter, measures of mRNA for gain or loss-of-signal activity can be used to understand the reporter gene at the transcription factor-level as they relate to the gene NFIA. Furthermore, this assay endpoint can be referred to as a primary readout, because this assay has produced multiple assay endpoints where this one serves a reporter gene function. To generalize the intended target to other relatable targets, this assay endpoint is annotated to the dna binding intended target family, where the subfamily is nuclear factor I.
Human liver HepG2 cells are transiently transfected with multiple reporter transcription units (MRTUs) in 6-well plates using FuGene 6 reagent (Roche; 3 ml FuGene/1 mg DNA). The MRTU constructs are regulated by a cis-regulating element (promoter). […] A major difference between the CIS and TRANS system is that in CIS activities of endogenous TFs are measured, whereas the TRANS assay evaluates changes in activities of exogenous, chimeric NR-Gal4 proteins. […] At the end of 24 hour incubation, total RNA was isolated using TriZol reagent (Invitrogen). The isolated RNA is then reverse-transcribed using oligo(dT) primer and Mo-MLV reverse transcriptase (Invitrogen) with DNAse I (Ambion) treatment for 30 min. The one-tenth of the produced cDNA was amplified by PCR using Taq DNA polymerase (Invitrogen) and two reporter sequence-specific primers. The PCR products were fluorescently labeled by primer extension with 6-arboxyfluorescein (6-FAM) 5'-labeled reporter sequence-specific primer (2 min at 95 C, 20 s at 68 C and 10 min at 72 C) and these products were digested with 5U of HpaI (New England Biolabs) for 2h at 37 C. The fragments were purified using Qiaquick PCR columns (Qiagen), analyzed on an ABI 3130xL genetic analyzer (Applied Biosystems) with peak positions identified by using a set of X-rhodamine (ROX)-labeled MapMarker1000 molecular weight standards (BioVentures). The raw capillary electrophoresis data was processed using Attagraph software (Attagene).
Take `CC1=CC[C@@]23C[C@@H]1C(C)(C)[C@@H]2CC[C@H]3C`: the molecule was called inactive.

For `C[Si]1(C)O[Si](C)(C)O[Si](C)(C)O1`, the molecule was classed as inactive.

For `C=C(C)C(=O)OCCOC1CC2CC1C1C=CCC21` (stereo not given), the molecule was called inactive.

Consider `CS(=O)(=O)c1ccc(C2=C(c3ccccc3)C(=O)OC2)cc1`, for which the molecule was classed as inactive.

As for `CC(=O)Nc1ccc(C(=O)CCl)cc1`, the AC50 was 8.18 µM (active).

For the molecule `Cc1[nH]c(=O)c(C#N)cc1-c1ccncc1`, the outcome was inactive.

On to `CCc1ncc(C)[nH]1`, for which the molecule was classed as inactive.

For the molecule `CC(O)C1CCCCC1` (stereo not given), the result was inactive.

As to `CCCC(O)C(O)CO` (stereo not given), the call was inactive.

For `C=CC(=C)CCCC(C)(C)OC(C)=O`, the result was inactive.

On to `CC(=O)OCCCc1ccccc1`, for which the outcome was inactive.

`CN(C)C(=O)Nc1ccc(Oc2ccc(Cl)cc2)cc1`: the call was inactive.

Consider `OC[C@H]1O[C@@H]2O[C@H]3[C@H](O)[C@@H](O)[C@@H](O[C@H]4[C@H](O)[C@@H](O)[C@@H](O[C@H]5[C@H](O)[C@@H](O)[C@@H](O[C@H]6[C@H](O)[C@@H](O)[C@@H](O[C@H]7[C@H](O)[C@@H](O)[C@@H](O[C@H]8[C@H](O)[C@@H](O)[C@@H](O[C@H]9[C@H](O)[C@@H](O)[C@@H](O[C@H]1[C@H](O)[C@H]2O)O[C@@H]9CO)O[C@@H]8CO)O[C@@H]7CO)O[C@@H]6CO)O[C@@H]5CO)O[C@@H]4CO)O[C@@H]3CO`, for which the molecule was classed as inactive.

Take `C=C1C[C@]23C[C@@]1(O)CC[C@H]2[C@@]12C=C[C@H](O)[C@@](C)(C(=O)O1)[C@H]2[C@@H]3C(=O)O`: the result was inactive.

As for `O=C(O)COCC(=O)O`, the call was inactive.

In the case of `CCCC1O[C@@H]2C[C@H]3[C@@H]4CCC5=CC(=O)C=C[C@]5(C)[C@H]4[C@@H](O)C[C@]3(C)[C@]2(C(=O)CO)O1` (stereo not given in full), the call was inactive.

For `CCO/C=C1\N=C(c2ccccc2)OC1=O`, the outcome was inactive.

Turning to `C=Cc1ccc(C(C)(C)C)cc1`, the result was inactive.

On to `CCCCCCCCCCCCCCN(CCO)CCO`, for which the concentration at half-maximal activity (AC50) was 17.2 µM (active).

In the case of `OCC#CCO`, the molecule was called inactive.

In the case of `CCC(=O)O[C@@H]1C[C@H]2CC[C@]1(C)C2(C)C`, the molecule was called inactive.

`CC(C)CCCCCCc1ccc(OCCOCCO)cc1`: the outcome was inactive.

`O=P(O)(O)O`: the result was inactive.

In the case of `O=C(O)CCCCCCCCCCCC(=O)O`, the molecule was classed as inactive.

In the case of `O=C(Nc1ccc2c(c1)Cc1ccccc1-2)C(F)(F)F`, the molecule was called inactive.

With `Nc1ccc2c(O)cc(S(=O)(=O)O)cc2c1`, the outcome was inactive.

Turning to `CCCCCc1ccco1`, the result was inactive.

`C=CCCC(=O)/C=C/C1C(C)=CCCC1(C)C` (stereo not given): the call was inactive.

In the case of `O=c1c(O)c(-c2ccc(O)cc2)oc2cc(O)cc(O)c12`, the molecule was classed as inactive.

As for `CS(=O)(=O)c1ccc(Cl)cc1`, the result was inactive.

Regarding `O=C(Nc1ccc2c(O)c(N=Nc3ccc(N=Nc4ccc(S(=O)(=O)O)cc4)cc3)c(S(=O)(=O)O)cc2c1)c1ccccc1`, the molecule was called inactive.

With `CCCOC(=O)c1c(Cl)c(Cl)c(Cl)c(Cl)c1C(=O)OCCC`, the AC50 is 156 µM (active).

With `Nc1ccccc1[N+](=O)[O-]`, the call was inactive.

Turning to `O=C1c2ccccc2C(=O)c2c(O)ccc(O)c21`, the call was inactive.

Consider `CS(C)=O`, for which the result was inactive.

Consider `CCCCC(CC)COC(=O)c1ccc(O)cc1` (stereo not given), for which the call was inactive.

Regarding `C[C@H]1O[C@@H](O[C@H]2[C@@H](O)C[C@H](O[C@H]3[C@@H](O)C[C@H](O[C@H]4CC[C@@]5(C)[C@H](CC[C@@H]6[C@@H]5C[C@@H](O)[C@]5(C)[C@@H](C7=CC(=O)OC7)CC[C@]65O)C4)O[C@@H]3C)O[C@@H]2C)C[C@H](O)[C@@H]1O`, the AC50 was 0.0705 µM (active).

In the case of `CCN(CC)C(=O)N(CC)CC`, the call was inactive.

As for `CS(=O)(=O)OCCCCOS(C)(=O)=O`, the outcome was inactive.

Regarding `C[N+](C)(C)CCCCCC[N+](C)(C)C`, the molecule was classed as inactive.
